# Data reported in PubChem BioAssay AID623868 (Vanderbilt High Throughput Screening Facility, 2012).
# Hit rate of the full screen: of about 2,100 compounds, about 760 (36%) were called active. The list is a sample of the results. Values without a mark were called inactive.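 Rule for the calls: active = thallium-flux fluorescence traces judged by eye to show enhanced or reduced glutamate response, manual score 1 or -1, so both directions (some results past the limit were not filed as active); inactive = the rest, including fluorescent or raised-baseline compounds.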
# Experiment: thallium influx changes without GIRK channels – cell-based, HEK-293 rmGlu8, no GIRK, thallium flux, counter-screen for GIRK activator project, confirmation (AID 623868);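 note: extra codes mark interference with 3 for fluorescent and 4 for baseline rise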
# Conditions: thallium flux fluorescence, at 10 µM, actives lie on both sides, codes: 1 enhancer, -1 blocker, 0 none, thallium stimulus containing EC20 glutamate
row,SMILES,manual score
1,Cc1cc(Cl)ccc1OCC(=O)Nc1ccccc1N1CCOCC1,0
2,C/C(CC(=O)NC(C)C)=N\NC(=O)COc1cc(C)c(Br)cc1Br,0
3,CCOC(=O)c1c(C)oc2ccc(O)c(CN3CCCCC3)c12,0
4,Cc1ccc(NC2CC(=O)N(CCc3ccccc3)C2=O)cc1 (stereo not given),0
5,O=C(COc1ccccc1)NNC(=S)NC(=O)c1ccc(Cl)cc1Cl,1 (active)
6,CCN(c1ccccc1)S(=O)(=O)c1ccc(NC(=S)NC(=O)c2ccc(Br)o2)cc1,1 (active)
7,Cc1cccc(S(=O)(=O)Nc2cccc3c2C(=O)c2ccccc2-3)c1,1 (active)
8,COC(=O)C1=NN(C(=O)c2ccc(C)cc2)C(O)(c2ccc(Cl)cc2)C1 (stereo not given),1 (active)
9,CCCn1c(C)cc(/C=C(\C#N)C(=O)OCC(=O)Nc2cccc(OC)c2)c1C,0
10,O=c1oc(-c2ccc(Br)o2)nc2ccccc12,0
11,COc1cccc(-n2c(SCC(=O)NCCC3=CCCCC3)nc3n[nH]c(C)c3c2=N)c1,0
12,Cc1ccc(CSc2ncnc3c2cnn3-c2ccc(C)cc2)cc1,1 (active)
13,CCC1(C)OCC(Cn2c3ccccc3c3ccccc32)O1 (stereo not given),0
14,CCN(CC)C(=O)CSc1nnc(NC(=O)CCc2ccccc2)s1,0
15,CC(C)Sc1nc2c(c(=O)[nH]1)C(c1cccs1)C1=C(CC(C)(C)CC1=O)N2 (stereo not given),-1 (active)
16,Cc1ccc(CC(=O)N2CCN(c3cccc(C(F)(F)F)c3)CC2)cc1,0
17,Cc1ccc(C(=O)CC(=O)COc2ccc(Cl)cc2C)cc1,1 (active)
18,CCc1ccc(C2=NN(c3ccc(S(N)(=O)=O)cc3)C(c3ccc(F)cc3)C2)cc1 (stereo not given),0
19,CCCC1COC(Cn2cncn2)(c2ccc(C)cc2)O1 (stereo not given),0
20,Cc1ccc(-n2[nH]c(C)c(/C=N/c3ccccn3)c2=O)cc1,0.5
21,CC(/C=N/n1c(-c2ccc(Cl)cc2)n[nH]c1=S)=C\c1ccco1,1 (active)
22,CCN(CC)S(=O)(=O)c1cccc(-c2n[nH]c(=S)n2/N=C/c2ccc(C(=O)OC)cc2)c1,1 (active)

row,SMILES,manual score
1,Cc1ccc(C(=O)NNc2nc3ccccc3nc2C(F)(F)F)cc1,1 (active)
2,CCc1nc(SCC(=O)N2CC(=O)Nc3ccccc32)c2c(C)c(C)sc2n1,1 (active)
3,CCCSc1nc2sc3c(c2c(=O)[nH]1)CCN(Cc1ccccc1)C3,3
4,Cc1cccc(-c2nc(CN3CCCC(C(=O)NC4CCCCC4)C3)c(C)o2)c1 (stereo not given),0
5,Cc1cc(=O)n2[nH]c(C)c(-c3ccccc3)c2n1,-0.5
6,CCOc1ccccc1N1CCN(C(=O)c2cc3c(s2)CCC3)CC1,-1 (active)
7,CCCc1cc(-c2n[nH]c(=S)n2CC(C)C)cs1,1 (active)
8,Cn1sc(NC(=O)c2cccc(Cl)c2)nc1=O,-1 (active)
9,C=C(C)C1CC=C(C)/C(=N/NC(=O)COc2cccc(C)c2)C1 (stereo not given),0
10,Cc1ccccc1OCC(=O)NNC(=S)NC(=O)c1ccco1,1 (active)
11,Fc1ccc(NC(=S)N/N=C/c2ccc(F)c(F)c2)c(F)c1,1 (active)
12,Cc1ccc(N2CC(C(=O)Oc3cccc(N4C(=O)CCC4=O)c3)CC2=O)cc1 (stereo not given),0
13,S=C1Nc2cc(Cl)ccc2Sc2ccccc21,1 (active)
14,Cc1c(C(=O)O)c(=S)sn1CCOc1ccccc1,-1 (active)
15,Cc1ccc(Cl)cc1NC(=S)NCc1cccn1C,0
16,O=C(CN1CCCCC1)Nc1cccc(Oc2ccccc2)c1,0
17,CC(=O)Nc1ccc(SCC(=O)c2cc(C)n(-c3ccccc3F)c2C)cc1,0.5
18,O=c1c2ccc(Cl)cc2nc(-c2cccc(C(F)(F)F)c2)n1O,1 (active)
19,O=C(NC(=S)N1CCN(c2ccc(F)cc2)CC1)C12CC3CC(CC(C3)C1)C2,1 (active)
20,Cc1cc(C)cc(NC(=O)Cn2cc3c(n2)CCCCC3)c1,0
21,COc1cccc(N(CC(=O)Nc2cccc(C(C)=O)c2)S(C)(=O)=O)c1,0
22,O=C(NC(=S)NCC1COc2ccccc2O1)c1ccccc1 (stereo not given),0

row,SMILES,manual score
1,COc1ccc(NC(=O)C(=O)NNC(=O)c2cccs2)cc1,1 (active)
2,NC(=O)CSc1ncnc2c1cnn2Cc1ccccc1,0
3,Cc1cccc(N2CCN(C(=O)c3ccc(Cl)c(S(=O)(=O)N4CCc5ccccc5C4)c3)CC2)c1C,0
4,COc1cccc(CNCCNC(=O)c2ccco2)c1OC,0
5,COc1ccc(Nc2nc(C)cc(C)c2C#N)cc1OC,0
6,COc1ccc(Nc2nnc(Cc3ccccc3)c(=O)[nH]2)c(OC)c1,0
7,COC(=O)c1ccccc1NC(=S)NC(NC(=O)c1ccccc1[N+](=O)[O-])C(Cl)(Cl)Cl (stereo not given),1 (active)
8,O=C(O)C1C2C=CC(C2)C1C(=O)NCCc1cccc(Cl)c1 (stereo not given),0
9,CC(NC(=O)c1ccccc1NC(=O)CSc1nnnn1C)c1ccccc1 (stereo not given),0
10,O=C(NC(=S)Nc1nc2c(s1)CCCC2)c1ccccc1,0
11,NC(=O)Nc1cccc2ccccc12,0
12,CC(C)N(C(=O)CSc1ncnc2sc(-c3ccccc3)cc12)C(C)C,1 (active)
13,Fc1ccc(NC(=S)Nc2ccccc2OC(F)F)cc1Cl,0
14,COc1cc(/C=C(\C#N)C(=O)Nc2cccnc2)ccc1OC(C)C,0
15,Cc1cc(C)n(-c2nnc(C)n2/N=C/c2ccccc2OCc2ccccc2Cl)n1,-1 (active)
16,COC(=O)c1cc(CSc2nc3ccc(C)cc3[nH]2)oc1C,-1 (active)
17,CCCn1nc2cc(C(=O)NCCc3ccc(C)cc3)ccc2c1OCC,0
18,CCc1cccc(NC(=O)CSC2=NS(=O)(=O)c3ccccc32)c1,0
19,CCc1ccc(-c2nc(CN3CCC(C(=O)NCc4ccco4)CC3)c(C)o2)cc1,0
20,Cc1ccc(NC(=O)c2cc(NC(=O)CCC(=O)O)ccc2N2CCCCC2)cc1,0
21,Cc1ccc2cccc(NC(=S)NC(=O)c3ccnn3C)c2n1,0
